From PubChem BioAssay AID1508600 (Functional Genomics Laboratory (NCATS/FGL), 2020)
The campaign covered roughly 53,000 sequences. About 3,700 (7%) were called active.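 Rule for the calls: active = gene knockdowns whose robust z-score for IL-1 alpha signal is at least 2 or at most -2, so actives lie on both sides; inactive = the rest.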 Shown is part of a subset that was picked to be rich in actives.

Test: Components of the Cytosolic LPS Sensing Pathway: Gene Identification via Genome-wide siRNA Screen;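 note: robust z of the log signal after scaling to non-targeting control siRNA wells of the plate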
Settings: RAW264.7 macrophages, IL-1a HTRF, actives lie on both sides, screened at 100 nM (by protocol), cells primed 5 h with Pam3CSK4 first
Outline: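 IL-1a HTRF of supernatants after 24 hour LipidA transfection of Pam3CSK4-primed (5 hours) RAW264.7 cells, 48h post-siRNA transfection (100 nM). Scores: percent of plate negative-control median, then log-based robust z-score.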

Sequence	z-score
GGGUCUCUAAGUGCUCCGUTT against Sfxn2	0.433 (inactive)
GGAUUCAGCAGCUUCAGAATT against Rex1bd	0.221 (inactive)
GCCUUUGGAAGUUCAGAACTT against Rnf216	-1.07 (inactive)
GGAGCUGAUGACUUCAGGCTT against Mmp19	1.17 (inactive)
GCAGGCGAUAUAGAAGCAATT against Frg1	0.475 (inactive)
GGCAACUAUAAGUACAUAGTT against Gsta3	3.87 (active)
CGUCAAUGAAUUCGACUCUTT against Pnlip	0.348 (inactive)
GGAAUACGAAGAGAUUAUATT against Zw10	0.65 (inactive)
GCUAAUACUGAAAUCGAUGTT against Ccdc73	1.02 (inactive)
GGAGACUAUUACCAUACUGTT against P4ha2	-0.991 (inactive)
GCUCCAAAAGUCAAGACCGTT against Safb2	-0.482 (inactive)
GGUCUGUGGAUUUAAACUUTT against Sestd1	0.931 (inactive)
GGAAACUGCAUUCAAGCCATT against Apod	-0.191 (inactive)
GCUCGAAGAAAGGCCCUGATT against B430306N03Rik	-0.509 (inactive)
GCAGACAAAGAUCCUAUGCTT against Atp2b3	-2.27 (active)
GGAAUGAAACCAAGUAUAATT against Calcb	0.853 (inactive)
CCAAUUCAAUUAGACUAGATT against 9430015G10Rik	0.89 (inactive)
GGAUGCCUUCUAUACACUATT against Hras	-1.33 (inactive)
GGUUUUUCAGUGACACAUGTT against Vmn1r192	2.26 (active)
GGAAGUCGAGUUGAAAUCGTT against Rida	0.755 (inactive)
CCUAUCAAAUUAAAUGCGCTT against Muc13	-0.6 (inactive)
GGGAUCAAAGAUCAGUUAATT against Pih1d2	-0.98 (inactive)
GCAGAAGUUAAGAUGCAUATT against Usf1	2.02 (active)

Sequence	z-score
CGUUGUAUGCUAGUACUGATT against Olfr1501	-1.17 (inactive)
GGAUAACUCCUUAUUUAACTT against Teddm3	1.25 (inactive)
GGGCUACUCAGCCUAUAGUTT against Asic4	1.22 (inactive)
GUAUGAACCUAACACAUUCTT against Vmn1r188	0.493 (inactive)
CGGCGACAUUGUUUUGCUATT against Acvr2a	1.19 (inactive)
CCGAAGACUAGCUAAUUUUTT against Sult1c1	1.17 (inactive)
GGUCUGAAGAAGAUUCUGGTT against Unc45a	0.33 (inactive)
GCUGUUAAGUAAUGACAGATT against Chst7	1.54 (inactive)
GGCUCAGUCCCAUCAGCAUTT against Gdf7	0.524 (inactive)
GUCCUGAAGAAGCUCAAGATT against Cartpt	-0.513 (inactive)
GGUUUAGCAUCGUCCUAUATT against Crmp1	-0.495 (inactive)
CCUAGACUUGAACAAACACTT against Lsm12	-2.11 (active)
GGAAAUGCCACCAAAGAACTT against Slc38a11	-0.168 (inactive)
GGGAAGUGACAUAUUCUCGTT against Brf2	-0.277 (inactive)
GGGUCAGAGUUUUUCCAUCTT against Otog	2.72 (active)
GGUAAUUCAGUCUUAUACATT against Pcdhb21	3.2 (active)
GGUAAAGACUGGAUGGCUATT against Art5	2.14 (active)
GGCCCAAGAUUUCAAUUAGTT against 9130230L23Rik	-0.0833 (inactive)
GGGUGAAAAGCAUUUCUGUTT against Actrt3	0.583 (inactive)
GGAGACCUUAAAAGAACAUTT against Ccdc134	0.775 (inactive)
GCACCAGUCGAAUCCUCAATT against Gpr137	-1.46 (inactive)
GGAGGAACCUCAGAAACAGTT against Knstrn	-2.19 (active)
GGUGUACUUUAUCUCACGATT against Olfr6	1.1 (inactive)

Sequence	z-score
GGUUGAAGAUGAAAGAAGATT against Sin3a	0.132 (inactive)
GGACAGUAAUAUGAUGAGCTT against Lzts1	-0.943 (inactive)
GCAACUUUAUAGCAGAAUCTT against Apbb3	-0.874 (inactive)
CGUGGCUCACAAUAAAUGCTT against Cfd	0.385 (inactive)
GCCCAGAGAAUGACCUAUATT against 9130019O22Rik	0.54 (inactive)
CCCUCAAUGCUGGAAAACCTT against Nol4	-1.43 (inactive)
UUAUGCUGACCUCUAUCUUTT against Akr1c19	2.33 (active)
CGUGAACUUUCAGAGCAGGTT against Rrp36	0.124 (inactive)
GGUUGUUACCUUACUGUACTT against Olfr532	0.952 (inactive)
GGACCUAUCAACUGAGUUUTT against Hrc	1.06 (inactive)
GCCAGAAAUACCUGUCGGATT against Cdc37	-0.229 (inactive)
GGAAUGCUGAAGUAAAAAATT against Olfr1259	-0.808 (inactive)
CCUGAACUAUAGAUGGAUUTT against Manba	3.37 (active)
GGUGACAUAUUUGAAGUGGTT against Dmwd	-0.000303 (inactive)
GGCUCUUUGUUCAGUUUUUTT against Fxyd3	2.52 (active)
GGCUCACUCAUUUGUCAGATT against Soat1	0.0924 (inactive)
GGGCAGCAUCGGACUAAAUTT against Agtr1a	2.35 (active)
GGAGACAACUGUCAAGCUGTT against Igdcc4	-0.0921 (inactive)
GCCCUUAAUUGAACAAAUATT against Otud7b	0.0529 (inactive)
CCCGUAUGGAUGUGGUAACTT against Tmem239	-1.39 (inactive)
UGAUAUUUGGUGUAUUCAGTT against Olfr972	-2.06 (active)
GCCGAUUCUUCAAUGUGCGTT against Ribc1	-0.242 (inactive)
